In the library only some 4.5% were active in any assay of this set; here they are far more common.
TIM10 inh: TIM10 yeast growth inhibition; inhibition, % at 10 µM; AID 463195; S. cerevisiae TIM10 strain growth, BacTiter-Glo luminescence, 24 h; 1.4% of 330,000 active;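 active = inhibition of 40% or more at the single tested concentration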;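 also: wild-type TIM10 isogenic control strain grown at permissive 25 °C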
tim10-1 inh: tim10-1 yeast growth inhibition; S. cerevisiae tim10-1 ts strain growth, BacTiter-Glo, 24 h; 2.2% of 330,000 active; inhibition, % at 20 µM;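 active = inhibition of at least 40%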;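 also: mutant grown at 25 °C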
PfHsp90 set2: reduces growth (ATP signal) of yeast expressing P. falciparum Hsp90; S. cerevisiae expressing PfHsp90, BacTiter-Glo ATP, 48 h; yeast lacking PDR1 and PDR3 efflux regulators; inhibition, % at 9.4 µM; 0.32% of 310,000 active;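 active = every replicate shows inhibition above about 80%, whatever the replicate mean, limit read from the data; inconclusive = mean inhibition reaches the set limit but some replicate falls short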
tim23-1 inh: tim23-1 yeast growth inhibition | S. cerevisiae tim23-1 growth, BacTiter-Glo luminescence, 24 h | inhibition, % at 20 µM | 1.3% of 330,000 active | AID 463212;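 active = growth inhibition of the mutant yeast at or above 50%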;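 also: temperature-sensitive mutant grown at 25 °C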
NLRP3 yeast inh: NALP3 inhibition in yeast; Yeast reconstituted NLRP3/ASC/caspase-1, beta-gal luminescence, 24 h; inhibition, % at 10 µM; 0.39% of 330,000 active;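 active = inhibition of 50% or more; inactive = inhibition below 50%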
SKKanGAS inh: SKKanGAS growth inhibition; S. pyogenes SKKanGAS, kanamycin growth, BacTiter-Glo, 6 h; inhibition, % at 7.5 µM; 1.3% of 300,000 active; AID 1662;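 active = mean replicate score, as percent of positive control median, at least 50; inconclusive = mean below 50 but one replicate at or above 50; inactive = mean and every replicate below 50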;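 also: strain carries kanamycin resistance gene driven by streptokinase promoter and grows in 40 µg/ml kanamycin; loss of luminescence reflects streptokinase promoter inhibition or plain growth inhibition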
tim23-1 confirm: tim23-1 yeast growth inhibition, confirmed; shares compounds with tim23-1 inh; S. cerevisiae tim23-1 growth, BacTiter-Glo luminescence, 24 h; inhibition, % at 20 µM; 83% of 4,400 active;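 active = inhibition above about 39% in either of two replicate wells at 20 µM, limit read from the data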;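 also: temperature-sensitive tim23-1 mutant grown at 25 °C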
Of the large screens only hits and unclear results are named; the others gave an inactive call (follow-up assays come after a bar, where shown).

COc1ccc(OC)c(CCNC(=O)Cn2cccc2C(=O)c2ccccc2C)c1	tim23-1 inh 95.6 | tim23-1 confirm inactive
CCOC(=O)[C@H]1[C@H]2COc3ccccc3[C@@H]2N2C(=O)[C@@H](C)NC(=O)[C@@]12C	none (no result: PfHsp90 set2, SKKanGAS inh)
COCc1ccc(C(=O)N2CCCCC2C(=O)Nc2ccc(-n3nc(C)cc3C)cc2)o1 (configuration not stated)	none
CN1c2ccsc2/C(=N/Nc2ccccc2)CS1(=O)=O	tim23-1 inh 53, SKKanGAS inh 60 | tim23-1 confirm inactive
CCCCNC(=S)N/N=C/c1cc(C)ccc1C	tim23-1 inh 53.2 | tim23-1 confirm 41.9
COc1cccc(/C=N/NC(=S)NCc2ccco2)c1OC	none
CC12CCC(C(=O)N/N=C/c3ccc(O)cc3O)(OC1=O)C2(C)C (configuration not stated)	none
CN(C)c1cccc(C(=O)n2cc(C(=O)c3cc(F)ccc3O)cn2)c1	tim23-1 inh 57 | tim23-1 confirm 68
Cc1ccccc1-c1cc(C(=O)NCc2cccc(Br)c2)n(CC2CC(c3cccnc3)=NO2)n1 (configuration not stated)	none (no result: SKKanGAS inh)
S=C(Nc1ccc2nsnc2c1)N1CCCCCC1	tim23-1 inh 54.8 | tim23-1 confirm 39.9
Oc1c(Cl)cc(Cl)cc1/C=N/c1nccs1	tim23-1 inh 69 | tim23-1 confirm 54
Cc1ccc(F)cc1NS(=O)(=O)c1ccc(Cl)s1	tim23-1 inh 50.6 (no result: SKKanGAS inh) | tim23-1 confirm 49.8
CC1(C)CC(=O)C=C(c2ccc3[nH]ccc3c2)C1	tim23-1 inh 54.1 | tim23-1 confirm inactive
CCCCOc1ccc(N=Nc2ccc(N)nc2N)cn1	tim23-1 inh 80.1 | tim23-1 confirm 70.2
CC(=O)c1cccc(NC(=O)NCc2ccc3c(c2)OCO3)c1	none
c1ccc2[nH]c(-c3ccc4c(c3)OCO4)nc2c1	tim23-1 inh 76.9 (no result: PfHsp90 set2) | tim23-1 confirm 58.7
Cn1c(N)c(N=O)c(=O)n(C)c1=S	none (no result: TIM10 inh, tim10-1 inh, tim23-1 inh, NLRP3 yeast inh, SKKanGAS inh)
Cc1cc(C)n2nc(SCC(=O)N3CCN(c4ccccc4)CC3)nc2n1	none (no result: SKKanGAS inh)
COc1ccc(N/N=C(\C#N)C(N)=O)cc1	none
COc1ccc(C2CC(c3cccs3)=NN2C(=O)CCl)cc1OC (configuration not stated)	none
COc1cccc(-c2ccc3ncnc(NCc4cccs4)c3c2)c1	tim23-1 inh 52 (no result: SKKanGAS inh) | tim23-1 confirm 43
O=C(CCl)Nc1cn(-c2ccccc2)nc1-c1ccccc1	tim23-1 inh 60 | tim23-1 confirm inactive
Cn1c(=O)c2c(SCc3cccnc3)nc(C3CC3)nc2n(C)c1=O	tim23-1 inh 50 | tim23-1 confirm 42
Cc1ccc(CCNC(=O)CCS(=O)(=O)c2cc3c(cc2C)NC(=O)CO3)cc1	none
COC(=O)c1ccc(-c2csc(NC(=O)c3c(C)noc3C)n2)cc1	none (no result: SKKanGAS inh)
Cc1ccc(-c2cc3c(nn2)-c2ccccc2C3=O)cc1	none
c1ccc2c(c1)nc(NCc1ccc3c(c1)OCO3)n2CCN1CCOCC1	none
O=C(Nc1ccc(NC(=O)C2CC2)nc1)c1cccnc1	tim23-1 inh 53.2 | tim23-1 confirm inactive
CNC1(C)[C@H]2CC[C@H](C2)C1(C)C (some centres not stated)	none (no result: SKKanGAS inh)
CCCn1nc(NC(=O)C2CCCO2)c2cc3cccc(C)c3nc21 (configuration not stated)	tim23-1 inh 52 | tim23-1 confirm 43
O=C(Cc1ccccc1)NNC(=O)Nc1cccc(Cl)c1	tim23-1 inh 51 | tim23-1 confirm inactive
COC(=O)c1ccc(C2=NOC(C)(c3nnc(Cc4ccccc4)o3)C2)cc1 (configuration not stated)	none
CC(=O)Nc1cccc(NC(=O)C(=O)c2cn(CC(=O)N3CCCCC3)c3ccccc23)c1	none
O=C(NCc1ccc2c(c1)OCO2)Nc1cccc(Cl)c1	tim23-1 inh 53 | tim23-1 confirm 64
Cc1cc(Cl)n2ncc(-c3ccccc3)c2n1	none
O=Nc1ccc(O)c2ncccc12	none
Cc1cc(C)cc(N(C(C)C(=O)NC2CCCC2)S(C)(=O)=O)c1 (configuration not stated)	tim23-1 inh 88.5 | tim23-1 confirm inactive
COCCCN(CC(=O)Nc1ccc(N2CCOCC2)cc1)S(=O)(=O)c1ccc(Cl)cc1	none
CC(Sc1ccccc1)C(=O)N/N=C/c1cccnc1 (configuration not stated)	none
CC(C)c1nc2c(c(=O)c3ccccc3n2C)c(=O)n1CCc1ccccc1	tim23-1 inh 59 (no result: PfHsp90 set2) | tim23-1 confirm inactive
CC(C)c1nc(SCC(=O)N2CCCC2)c2c(=O)n(C)c(=O)n(C)c2n1	none
CCN(CC)C(=O)c1cccc2c1C(=O)c1ccccc1-2	none
Cc1ccc(Nc2nc(Cl)c(C=O)s2)cc1Cl	tim23-1 inh 66.9 | tim23-1 confirm 70.8
COc1cccc(NC(=O)c2ccccc2F)c1	none (no result: SKKanGAS inh)
COc1ccc2c(=O)c3c(=O)n(Cc4ccco4)c(-c4ccc(C)cc4)nc3oc2c1	tim23-1 inh 57.2 | tim23-1 confirm 45.9
O=S(=O)(c1ccc(Br)s1)N1CCN(c2ccccn2)CC1	tim23-1 inh 57 | tim23-1 confirm inactive
O=C1c2ccccc2C(=O)c2c1cccc2N1CCCC1	none (no result: TIM10 inh, tim10-1 inh, tim23-1 inh, NLRP3 yeast inh)
Nc1ccc(-c2ncc(-c3ccccc3)o2)cc1	tim23-1 inh 51 | tim23-1 confirm inactive
Cc1ccc(S(=O)(=O)N2CCN(CC(=O)Nc3ccc(N4CCOCC4)cc3)CC2)cc1C	none
CC(C)(C)c1ccc(C(=O)NCCN2CCOCC2)cc1	none
Clc1cccc(CSc2nnc(-c3ccccn3)n2Cc2ccco2)c1	tim23-1 inh 52 (no result: PfHsp90 set2) | tim23-1 confirm 57
O=C(/C=C/c1ccccc1Cl)NCCCn1ccnc1	none
CC12CN3CC(C)(CN(C1)C3c1ccc(Br)cc1O)C2 (configuration not stated)	tim23-1 inh 51.4 | tim23-1 confirm 44.8
N#Cc1c(NC(=O)C2CC2)sc2c1CCCCC2	tim23-1 inh 51 | tim23-1 confirm 44
Oc1ccc(-c2csc(-c3ccccc3)n2)cc1O	tim23-1 inh 58 | tim23-1 confirm inactive
Cn1c(=O)c(Sc2ccccc2)c(O)c2ccccc21	none
Cc1nn(-c2ccccc2)c2c1C(c1cccs1)C(C#N)=C(N)O2 (configuration not stated)	tim23-1 inh 61.0 | tim23-1 confirm 59.6
Cc1ccc(C)c(NC(=O)CSc2nnc(NC(=O)C3CC3)s2)c1	none
Oc1ccc(Cl)cc1CNCc1ccc(Cl)cc1	tim23-1 inh 60 (no result: SKKanGAS inh) | tim23-1 confirm 38
COC(=O)c1c(C)[nH]c(C(=O)CN(C)CC(=O)Nc2cccc(F)c2)c1C	none (no result: SKKanGAS inh)
